# Compounds with a hit are over-represented: about 11% of the library has one in this group of screens.
# hNpr1 antagonist = antagonists of human natriuretic peptide receptor Npr1; P16066; HEK293 hNpr1 GloSensor cGMP, ANP-stimulated luminescence; Potency, µM (top dose mostly 46.3 µM), actives largely listed as inhibitors; 76,000 tested, 1.6% active; calls by dose curve; further: nearly all actives have a fitted effect of over 60% in size
# Target sequence (P16066 whole entry, looked up): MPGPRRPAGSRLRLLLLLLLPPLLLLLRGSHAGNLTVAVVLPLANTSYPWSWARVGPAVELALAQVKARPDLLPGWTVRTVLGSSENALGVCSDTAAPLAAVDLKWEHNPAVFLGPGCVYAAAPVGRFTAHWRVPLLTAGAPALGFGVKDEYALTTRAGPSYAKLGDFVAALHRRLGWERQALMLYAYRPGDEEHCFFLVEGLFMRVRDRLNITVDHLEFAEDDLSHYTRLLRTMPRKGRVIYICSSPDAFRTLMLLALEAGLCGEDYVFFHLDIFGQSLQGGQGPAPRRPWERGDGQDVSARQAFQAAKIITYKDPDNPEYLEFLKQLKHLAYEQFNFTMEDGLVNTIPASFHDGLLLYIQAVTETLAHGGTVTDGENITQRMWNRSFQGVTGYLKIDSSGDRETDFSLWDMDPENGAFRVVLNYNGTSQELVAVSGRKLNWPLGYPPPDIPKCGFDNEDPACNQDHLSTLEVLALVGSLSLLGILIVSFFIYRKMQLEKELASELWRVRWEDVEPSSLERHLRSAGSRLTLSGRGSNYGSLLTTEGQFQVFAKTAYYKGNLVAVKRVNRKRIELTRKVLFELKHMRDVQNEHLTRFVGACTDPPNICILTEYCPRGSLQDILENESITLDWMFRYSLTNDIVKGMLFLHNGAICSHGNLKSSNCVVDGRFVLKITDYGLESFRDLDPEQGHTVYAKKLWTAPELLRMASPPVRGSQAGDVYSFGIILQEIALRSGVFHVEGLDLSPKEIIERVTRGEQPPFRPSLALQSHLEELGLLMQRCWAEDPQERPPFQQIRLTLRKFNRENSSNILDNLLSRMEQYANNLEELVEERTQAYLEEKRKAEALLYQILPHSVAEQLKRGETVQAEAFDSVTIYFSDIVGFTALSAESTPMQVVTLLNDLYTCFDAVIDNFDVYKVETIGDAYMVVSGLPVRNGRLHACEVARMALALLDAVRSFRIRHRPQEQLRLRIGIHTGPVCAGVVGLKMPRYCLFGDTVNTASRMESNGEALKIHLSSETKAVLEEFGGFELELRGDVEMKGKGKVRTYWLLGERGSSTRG
#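 Compound pre-incubated 30 min at room temperature on GloSensor-loaded HEK293 cells stably carrying hNpr1 and the pGS-40F cGMP biosensor. Stimulation uses hNppA at 0.1 nM final; luminescence is taken at baseline and 20 min post-agonist.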
# HEK cytotox = HEK 293 cell cytotoxicity; 94,000 tested, 6.6% active; Potency, µM (top dose mostly 115 µM), usual class: inhibitors; HEK 293 viability, ATP luminescence (CellTiter-Glo), 48-72 h; further: nearly all actives have a fitted effect of over 60% in size
#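 Cytotoxicity was scored by loss of ATP-coupled luminescence (CellTiter-Glo) in HEK 293 cells. Compound treatment ran 48 or 72 hr at 37 degree Celsius, 5% CO2, 95% humidity.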
# Luciferase inh = blocks purified firefly luciferase enzyme activity | P08659 | purified P. pyralis luciferase, luminescence, biochemical | Potency, µM (doses to about 115 µM), most hits filed as inhibitors | 76,000 tested, 2.5% active | AID 1347043; further: nearly all actives have a fitted effect of over 65% in size
#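 Biochemical qHTS: compound (6-point titration) added to 10uM D-luciferin plus 10uM ATP in Tris acetate pH 7.5 buffer with Mg, Tween-20 and BSA, then purified enzyme at 10nM; light output imaged.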
# 3T3 cytotox = cytotoxic compounds in NIH 3T3 cells; NIH 3T3 viability, CellTiter-Glo ATP luminescence, 48-72 h; Potency, µM (top dose mostly 96.7 µM), most hits filed as inhibitors; 94,000 tested, 4.3% active; further: nearly all actives have a fitted effect of over 55% in size
#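 NIH 3T3 cells at 400 cells/well received 23 nL of compound by pintool and were incubated 48 or 72 h at 37 °C. Viability was read as ATP-coupled CellTiter-Glo luminescence.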
# Hits are given with their value; n = inactive; u = inconclusive; x = not tested or not shown; ! = a repeat was not active. Unless noted, the call rests on the fitted dose curve; in most records, active means well fitted curve in the direction sought with a large enough effect; inconclusive means small, poorly fitted or top-dose-only effect, or another doubt; inactive means no such curve, though single readings can be large; an effect the other way counts as inactive or inconclusive.
SMILES,hNpr1 antagonist,HEK cytotox,Luciferase inh,3T3 cytotox
CCC(CNC(=O)c1csc2nc(-c3ccccc3Cl)cn12)N(C)C (stereo unspecified),n,u,n,u
O=C(NC1CCCN(c2cc(-c3ccc(F)cc3)[nH]n2)C1)c1ccc2cc[nH]c2c1 (stereo unspecified),n,35µM,28µM,35µM
Cc1nn(-c2ccccc2)c2c1C(C(C)C)N(C1CCN(C(=O)N3CCOCC3)C1)C2=O (stereo unspecified),x,79µM,x,u
Cc1nn(-c2ccccc2)c2c1C(C(C)C)N(C1CCN(C(=O)c3ccccc3F)CC1)C2=O (stereo unspecified),x,44.7µM,x,u
O=C(O)CCn1ncc2cc(OCC3CCN(C(=O)Oc4ccccc4)CC3)ccc21,x,n,n,28µM
Cc1nc(C)c(C(=O)N2CC(Oc3cccc(-c4nc(-c5ccccc5)no4)c3)C2)s1,n,39.8µM,u,u
Cc1ccc(-c2noc(-c3nc(-c4ccccn4)no3)n2)cc1,n,n,17.8µM,n
COCCOC1CCN(C(=O)c2ccsc2)C1 (stereo unspecified),x,n,x,n
Cc1ccc(-n2nc(C)c([C@@H]3C=C[C@@H](NC(=O)c4cccs4)C3)c2C)cc1Cl,n,u,25µM,u
CCc1nc2c(c(-c3ccc(O)cc3)n1)CCN(Cc1ccc(C(F)(F)F)cc1)CC2,u,44.7µM,n,u
COc1ccc(Nc2cnc3ccc(-c4ccc(OC)c(OC)c4)nn23)cn1,n,63µM,u,32µM
COc1ccc(Nc2ccc3ncn(-c4ccccc4)c(=O)c3n2)cn1,n,100µM,n,100µM
COc1cccc(-c2cc(-c3c(C)noc3C)c3cncn3c2)c1OC,n,79µM,n,u
COCCN1CCNc2cc(Nc3cccc(N(C)C)c3)ncc2C1,n,u,u,u
Cn1cc(-c2cnc(Nc3cncnc3)c3c2CCO3)cn1,n,n,n,100µM
CN1CC(=O)N(C2CCNC2)Cc2c1ncnc2N1CCC(N2CCOCC2)CC1 (stereo unspecified),x,n,x,n
COc1ccc(NC(=O)[C@@H]2C[C@H](c3ccc(F)cc3)N(Cc3ccccc3Cl)C2)cn1,n,28µM,n,22µM
C=CCOc1c(OC)ccc2c1CN(CCOC)C(=O)CCN2CC(O)COc1ccccc1 (stereo unspecified),x,u,x,n
Cc1nn(-c2ccccc2)c2c1C(C1CC1)N(C1CCN(Cc3ccc(F)cc3)CC1)C2=O (stereo unspecified),x,n,x,n
c1ccc2c(-c3nc4ccncc4[nH]3)c[nH]c2c1,n,u,u,u
O=C(NC1CCCCC1)c1ccc2nnc(-c3cc(C(F)(F)F)cc(C(F)(F)F)c3)n2c1,x,35.5µM,x,31.6µM
O=C(NCc1cccnc1Oc1ccc(F)cc1F)c1cc(C2CC2)[nH]n1,n,8.91µM,n,u
Cc1cc(=O)n(CC(=O)Nc2ccc(Br)cc2)c(N2CCC(C)CC2)n1,u,39.8µM,n,u
O=C(Cc1ccccc1)NCc1ccnc2[nH]ccc12,n,n,35µM,n
OCc1cccc(-c2ccc3ncc(Nc4cccnc4)n3n2)c1,n,n,n,u
SMILES,hNpr1 antagonist,HEK cytotox,Luciferase inh,3T3 cytotox
COc1cccc(CC(=O)N2CCCCCC2c2nnc(-c3ccccc3)o2)c1 (stereo unspecified),x,u,x,n
Cc1ccc2c(n1)N(C)[C@H](CO)CCN(Cc1ccc(OC(F)(F)F)cc1)C2,n,79.4µM,n,u
O=C(c1cc2ccccc2[nH]1)N1CCCC2(C1)NC(=O)N(Cc1ccccc1)C2=O (stereo unspecified),n,u,n,n
COC1CCN(C(=O)c2ccnc(-c3nnc4ccc(N(C)C)nn34)c2)CC1,n,n,n,44.7µM
COc1ccc(NC(=O)N2CCC3(CC2)CN(c2ccccc2)C3=O)cc1OC,x,40µM,x,n
CN(C)c1ccc(CN2CCC3(CC2)COc2ccccc2C(=O)N3)cc1,n,u,n,22µM
CCCCN(Cc1ccccc1)Cc1cn[nH]c1-c1ccc(OC)cc1OC,n,u,n,u
COc1ccc(C(=O)N2CCC(C(=O)N3CCCC(c4nc5ncccc5[nH]4)C3)CC2)cc1 (stereo unspecified),x,n,x,n
Cn1ncc2c(C(=O)NCCc3ccc(Cl)cc3)cc(-c3ccsc3)nc21,x,n,x,u
Cc1ccc(CN2CCC3(CC2)C(=O)NCN3Cc2ccc(Cl)cc2)cc1,u,u,n,n
COCCN1Cc2ccc(Nc3cccnc3)nc2C(C)(C(=O)Nc2ccccc2C)C1 (stereo unspecified),n,u,63µM,u
Cc1cc(C(=O)N2CCCCCCNC(=O)[C@@H]3C[C@@H](c4nc(-c5cccnc5)no4)C[C@@H]32)nn1C,n,n,n,n
CC(=O)N1CCC(COc2ccc3c(cnn3CC[S+](C)(=O)[O-])c2)CC1,n,n,u,u
Cc1ccc(CN2CCC3(CC2)COCCN3C(=O)OCc2ccccc2)o1,n,28.2µM,n,44.7µM
CCOc1cc(=O)n2c(c1C(=O)Nc1ccc(Cl)c(F)c1)CCCC2,n,u,n,u
COCCNC(=O)c1nc(-c2cccc(C(F)(F)F)c2)c2cnccn12,n,u,n,n
O=C(C1CCN(Cc2ccccc2-c2ccccc2F)CC1)N1CCN(Cc2ccccc2)CC1,x,35µM,x,25µM
O=C([C@@H]1C[C@@H](O)[C@H](O)[C@@H]2NC(=S)N(c3ccc(Cl)cc3)[C@@H]21)N1CCCCC1,n,n,50.1µM,n
COc1ccc(Cl)cc1-c1ccc2c(c1)C(=O)N1CCN(C(=O)CN)C[C@H]1C(=O)N2,n,u,n,100µM
COC1CCN(CC2CCCCCN2C(=O)NC2CCCC2)CC1 (stereo unspecified),n,n,n,n
CN(c1cc(=O)c2ccnc(-c3cccc(C(F)(F)F)c3)c2o1)C1CCOCC1,n,n,n,13µM
Cc1cc(C)cc(-c2[nH]nc3ncc(-c4ccsc4)nc23)c1,n,u,n,25.1µM
N#CC1CCN(C(=O)CNC(=O)c2cccc(-c3ccsc3)c2)CC1,x,u,x,n
COc1ccccc1-c1cccc(CN2CCCC(C(=O)NCc3cccc(C(F)(F)F)c3)C2)c1 (stereo unspecified),x,14µM,x,16µM
O=C1CCCCC(C(=O)N2CCc3ccccc3C2)N1 (stereo unspecified),n,u,n,n
O=C(NC1CCN(c2ccc3nnc(-c4ccccc4)n3n2)CC1)C1CC1,x,n,x,n
Cn1nccc1-c1cc2c(ccn2C)c(C(=O)NCc2cccnc2)n1,n,n,n,28µM
COc1cccc(-c2ccc(CN3CCCC(NC(=O)c4ccc(Cl)nc4)C3)cc2)c1 (stereo unspecified),x,14µM,x,32µM
COc1ccc(CN2CCN3C(=O)N(Cc4ccc(C)cc4)C[C@H]3C2)cc1,u,u,n,u

# Screens deposited in PubChem BioAssay by National Center for Advancing Translational Sciences (NCATS).
